Assay results reported in PubChem BioAssay AID977630 (Broad Institute, 2014).
In all, about 1,600 compounds went through this assay and fewer than 10 were called active. Roughly 48% stayed inconclusive and do not appear here.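 Rule for the calls: active = Normal-ribosome green reporter loss at least double humanized-ribosome red reporter loss, with overall culture growth inhibition under a set limit; inconclusive = no clear call, values can overlap the other calls; inactive = the rest.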 Not all results are given here. Entries with a potency or affinity are not part of this list.

Test: growth inhibition of wild-type GFP E. coli, H38-humanized RFP comparator, dose response, H38 mutant RFP vs wild-type GFP, cherry-pick (AID 977630);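 note: wild-type GFP strain mixed equally with humanized-ribosome H38 mutant expressing RFP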
Settings: mixed culture, 24 h; series mostly up to 50 µM; activity change, negative = inhibition: at the top concentration

Activity change, negative = inhibition, inactive:
COc1ccccc1-c1noc2ncnc(Nc3cccc(C)c3C)c12 -12.6
Cc1ccc([N+](=O)[O-])c(OCCn2cnc3ccccc32)c1 -3.1
Cc1cc2nc(SCC(=O)O)nc(C)c2cc1C -1.89
COc1ccc(CN2C(=O)CC(Cc3cc(C)cc(C)c3)C2=O)cc1OC (stereo not given) -9.75
O=C(CN(c1ccc(F)cc1)S(=O)(=O)c1ccccc1)Nc1ccccc1C(=O)O -16.1
COc1ccc(OC)c(-c2nn(-c3ccccc3)cc2C(=O)N2CCc3ccccc3C2)c1 -1.81
CN(C)c1ccc(-c2nnn(CC(=O)Nc3ccccc3N3CCOCC3)n2)cc1 -7.73
CC(CCc1ccccc1)NC(=O)CCC1CCCC1 (stereo not given) -14.9
COc1ccc(-c2nc(C3CCCCC3)no2)cc1OC -8.9
CCC1(C(=O)OC)CCc2c(cc(OC)c3ccccc23)C1=O (stereo not given) -1.7
CN(Cc1c(F)cccc1Cl)C(=O)c1ccc(NS(=O)(=O)c2ccc3[nH]c(=O)[nH]c3c2)cc1 1.93
Nc1ccc(C(=O)Nc2ccc3nc(-c4ccncc4)[nH]c3c2)cc1 -4.86
Cc1ccccc1Nc1c(-c2cccnc2)nc2ccc(Br)cn12 3.56
CN(C)S(=O)(=O)c1cccc(C(=O)Nc2ccc(C(=O)Nc3cccc(S(N)(=O)=O)c3)cc2)c1 -13.6
CCN(CC)c1nc(Oc2ccc(C(=O)OC)cc2)nc(N2CCOCC2)n1 -10.1
Cc1nc2ncnn2c(N2CCC(C(=O)NC3CCCC3)CC2)c1Cc1ccccc1 -8.17
CCN(CC(=O)Nc1cccc(S(=O)(=O)N2CCCC2)c1)CC(=O)Nc1ccccc1OC -16.9
COCc1nnc(NC(=O)c2ccc(S(=O)(=O)N3CCCC3)cc2)o1 -9.48
Cc1cccc(N2Cc3ccc(Br)cc3C2)c1 0.636
CCN(CC)S(=O)(=O)c1ccc(N2CCCC2)c(NC(=O)c2ccccc2OC)c1 -11
O=C(Nc1ccc(Nc2ccccc2)cc1)c1ccc(F)cc1 -19.7
Fc1ccc(Br)cc1SCCc1ccncc1 -5.72
CCOC(=O)c1ccc(NC(=O)c2ccc(OC(C)C)c(OC)c2)cc1 -13.1
COc1cccc(NC2=Nc3cccc4cccc2c34)c1 0.034
CS(=O)(=O)N(CC(=O)N1CCc2ccccc2C1)c1cccc(Br)c1 -7.69
CC1Cc2cc(S(=O)(=O)N3CCN(c4cccc(Cl)c4)CC3)ccc2N1C(=O)C1CC1 (stereo not given) -7.78
Cn1c(=O)c2c(ncn2CC(O)CNc2ccc(F)cc2)n(C)c1=O (stereo not given) -2.9
O=C(NCCCN1CCOCC1)c1sc2cc([N+](=O)[O-])ccc2c1Cl -0.6
CN1OC[C@@H]2CN(C(=O)c3ccco3)[C@H](c3ccc(-c4ccc(C#N)cc4)cc3)C[C@@H]21 -0.137
COCC#Cc1ccc2c(c1)O[C@@H](CN(C)S(=O)(=O)c1cccc(F)c1)[C@@H](C)CN([C@H](C)CO)S2(=O)=O -17.1
O=C(CSCc1cnn(-c2ccccc2)c1-n1cccc1)NCc1cccnc1 4.83
CCOC(=O)C1NN=C(C(=O)c2ccccc2)C1c1ccc(OC)cc1 (stereo not given) -0.226
CN1CCN(C(=O)c2cc3nc(-c4ccco4)cc(C(F)(F)F)n3n2)CC1 4.79
Cc1cccc(CN2C(=O)c3ccccc3Sc3ccc(C(=O)NCCN4CCOCC4)cc32)c1 -9.56
S=c1nc(-c2cccc(Br)c2)[nH][nH]1 -17
O=C(Cc1ccc(Br)cc1)Nc1cccc(-c2cn3c(n2)SCC3)c1 -13.7
Cc1cc(SCC(=O)c2cccs2)n2nc(C)c(-c3ccc(Cl)cc3)c2n1 -3.99
CC(C)[C@@H]1CC[C@@H](C)C[C@H]1O 44.4
COc1ccc(-c2cc(C(=O)O)nc3ccc4ccccc4c23)cc1OC -15.7
COc1ccc(C(=O)COc2ccc(F)cc2)c(O)c1 3.67
O=C(O)CC1(CC(=O)Nc2ccc3sccc3c2)CCCCC1 -2.25
CCOC(=O)C(CC)Sc1cc(C)nc2ccc(OC)cc12 (stereo not given) -17.8
O=C(NC1CCCCC1)C(c1cccc2ccccc12)n1c(=O)c(-c2ccco2)nc2ccccc21 (stereo not given) -2.93
COc1cc(CC(=O)Nc2nc(C)cs2)cc(OC)c1OC -5.62
Cc1cc(NC(=O)c2sc(Nc3ccc(F)c(Cl)c3)nc2N)no1 9.52
COc1cc(OC)cc(-c2nc3ccccc3c(=O)n2OC(=O)c2ccc(C)c(C)c2)c1 10.3
Cn1ccc2cc(-c3ccc4ncnc(NCc5cccs5)c4c3)ccc21 -14.3
Fc1ccccc1C1CCN(Cc2nc(CC3CC3)no2)C1 (stereo not given) 0.528
O=C(COc1ccc(Br)cc1)Nc1ccc(C(=O)Nc2ccccc2C(=O)O)cc1 -23.1
C#CCOc1nc(Nc2cccc([N+](=O)[O-])c2)nc(OCC#C)n1 -4.34
OC(COc1ccc(Cl)cc1)CN1CCN(c2ccccn2)CC1 (stereo not given) -7.68
Cc1nn(-c2ccc(N3CCCCC3)nn2)c(C)c1CCC(=O)Nc1ccc(F)cc1 15.2
COc1cc2c(cc1OC)C1(C)N(CC2)C(C(C)=O)=NN1c1ccc(Cl)cc1 (stereo not given) -11.9
O=C(Nc1ccc(C(F)(F)F)cc1)C1CCN(c2cnccn2)CC1 -7.16
Cc1nn(CC(=O)OCCOc2ccc(Br)cc2)c(C)c1[N+](=O)[O-] -13.8
NS(=O)(=O)c1cccc(NC(=O)COc2ncnc3c2cnn3-c2ccccc2)c1 11.2
c1ccc2c(c1)Nc1cc3ccccc3cc1S2 14.4
CC(C)OC(=O)c1sc2nc(-c3ccccc3)ccc2c1N 6.79
COc1ccc(C2CC(c3ccc(Br)cc3)=NN2C(=O)CN2CCCC2)cc1 (stereo not given) -0.841
COc1ccc(CNC(=O)c2nc(S(=O)(=O)Cc3ccccc3)ncc2Cl)cc1 3.47
CCc1nc2ccccc2c(C(=O)OCC(=O)NC(=O)c2cccn2C)c1C 0.218
O=C(Nc1ccccc1N1CCOCC1)C1CCCCN1S(=O)(=O)c1ccccc1 (stereo not given) -15.6
CCOc1ccc(NC(=O)CCc2nnc3ccc(N4CCC(C)CC4)nn23)cc1 5.84
Cc1cc(C)cc(NS(=O)(=O)c2c(C(=O)N3CCCCCC3)c(C)n(C)c2C)c1 -5.32
COc1ccc(CN(C)C(=O)c2cc(-c3ccc(OC)c(OC)c3)nc3ccccc23)c(OC)c1 -3.82
CC1(C(=O)NS(=O)(=O)c2cccc(F)c2)CCN1C(=O)C1(c2ccc(Cl)cc2)CCC1 (stereo not given) -2.51
CC(C)(C)NC(=O)C(c1ccncc1)N(Cc1ccc(F)cc1)C(=O)c1ccc(-c2ccccc2)[nH]1 (stereo not given) 7.88
Cc1ccc(C(=O)C2Oc3ccccc3C3CC(c4ccc(C)cc4)=NN23)cc1 (stereo not given) 9.36
Cc1nc(N2CCC(C)CC2)c(C#N)c(C)c1[N+](=O)[O-] -13.2
Cc1cc(NC(=O)CCN2C(=O)C3C4C=CC(C4)C3C2=O)ccc1Br (stereo not given) -16.8
CCOc1ccc2[nH]c3c(NCCN(C)C)ncnc3c2c1 -14.5
Cc1ccc(S(=O)(=O)N(C(=O)c2ccncc2)c2ccc(OC(=O)c3ccncc3)cc2)c(C)c1 -4.92
COc1ccc(C(NC(=O)C2CCN(CCOc3ccc(Cl)cc3Cl)CC2)c2ccccc2C)cn1 (stereo not given) -11.5
COc1cccc(-c2ccc(NC(=O)C3CCCN(Cc4cnn(C(C)C)c4)C3)cc2)c1 (stereo not given) -10.3
Cc1cccc(NC(=O)c2c(C)nn(-c3ccccc3)c2Cl)c1 -12.1
CC(C)Oc1cccc(C(=O)C2CCCN(C(=O)c3cc(C(F)(F)F)[nH]n3)C2)c1 (stereo not given) -16.1
Cc1ccccc1-c1nc(CS(=O)(=O)CC(=O)N2CCCCC2)c(C)o1 -7.64
COc1cccc(NC(=O)C(c2ccccc2)N2CCN(c3ccccn3)CC2)c1 (stereo not given) 0.522
COC(=O)c1ccc2nc(-c3ccc(F)cc3)c(Cc3cccc(F)c3)n2c1 8.32
COc1ccc(-c2nn(-c3ccccc3C)cc2CNCc2cccnc2)cc1F 0.878
CC1CCc2c(sc3ncn4c(SCC(=O)NCc5ccco5)nnc4c23)C1 (stereo not given) 0.062
CC1CN(CC(=O)Nc2nc3ccccc3s2)CC(C)O1 (stereo not given) 9.37
O=S(=O)(Nc1ccccc1N1CCCCC1)c1cccs1 -10.8
Cc1ccn2cc(-c3cccc(NC(=O)c4cccs4)c3)nc2c1 -0.986
O=S(=O)(Cc1ccc(Cl)cc1)N1CCN(Cc2ccc3c(c2)OCO3)CC1 33
Cc1cccc(NS(=O)(=O)c2cc3c(cc2C)NC(=O)CO3)c1 2.86
O=C(CSCc1c(Cl)cccc1Cl)NCc1ccccn1 -3.03
Cc1cccc(N2CCN(Cc3nc(-c4ccc(F)cc4F)oc3C)CC2)n1 -12.6
CCNc1nc(N)c(C(=O)C23CC4CC(CC(C4)C2)C3)s1 -3.15
CNC(=O)c1sc(-c2ccccn2)nc1C 43.1
Cc1cc(C)c(OCCN(C)Cc2ccccc2)c(Br)c1 -6.16
O=C(Nc1cc(S(=O)(=O)N2CCCCC2)ccc1N1CCCCC1)C1CC1 -2.36
CCCCNC(=O)c1c(N)[nH]c(C(=O)c2ccccc2)c1-c1ccccn1 -9.15
Cc1nn(S(=O)(=O)c2ccc(Cl)cc2)c(C)c1Sc1ccc([N+](=O)[O-])cc1 2.54
Cc1cccc(NC(=O)c2sc3nc(-c4ccccc4)cn3c2C)n1 -13.7
COC(=O)c1ccc(CSc2nc3ccccc3s2)o1 1.79
COc1ccccc1-c1noc2ncnc(Nc3ccccc3C)c12 -1.41
O=C(c1cccs1)c1c[nH]cc1-c1ccccc1 -0.904
Cc1ccc(CSCC(=O)Nc2ccccc2F)cc1 -11.7
COc1ccc(NC(=O)c2ccc(COc3ccccc3Br)o2)c(OC)c1 -8.05
CCc1nnc(NC(=O)CSc2ncc(-c3ccccc3)[nH]2)s1 7.1
COc1cccc(NC(=O)C2CCC(CNS(=O)(=O)c3cccc4cccnc34)CC2)c1 (stereo not given) -8.77
CCOC(=O)c1sc(Nc2cccc(Cl)c2)nc1C 5.47
Cn1c(=O)n(C)c2cc([N+](=O)[O-])c(N3CCN(C(=O)c4cccc(F)c4)CC3)cc21 -2.34
Brc1ccc(-c2nc3c4ccccc4ccn3c2Cc2ccccc2)cc1 5.21
